About 83,000 compounds went through this panel and 20% of them were active in at least one assay; those are over-represented in the sample as a whole.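 Note: values are percent growth. 100 is the growth of untreated cells, values between 100 and 0 indicate rising inhibition; between -100 and 0 indicates cell death.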 The source made the active and inactive calls. Rule for the calls: active = growth percent below 10; inactive = the rest.
What was measured:
Assay in all cases: NCI-60 one-dose screen, 48 h (100 = growth as untreated, 0 = no growth, -100 = all killed)
Details in all cases: 10 µM
HCT-15 colon = test system: HCT-15 colon
HT29 colon = test system: HT29 colon
SNB-75 CNS = test system: SNB-75 CNS
SNB-19 CNS = test system: SNB-19 CNS
U251 CNS = test system: U251 CNS
PC-3 prostate = test system: PC-3 prostate
SK-MEL-5 melanoma = test system: SK-MEL-5 melanoma
UACC-62 melanoma = test system: UACC-62 melanoma
LOX IMVI melanoma = test system: LOX IMVI melanoma
SK-MEL-28 melanoma = test system: SK-MEL-28 melanoma
SK-MEL-2 melanoma = test system: SK-MEL-2 melanoma
EKVX NSCLC = test system: EKVX NSCLC
UO-31 renal = test system: UO-31 renal
TK-10 renal = test system: TK-10 renal
ACHN renal = test system: ACHN renal
CAKI-1 renal = test system: CAKI-1 renal
A498 renal = test system: A498 renal
CCRF-CEM leukemia = test system: CCRF-CEM leukemia
MOLT-4 leukemia = test system: MOLT-4 leukemia
SN12C renal = test system: SN12C renal

Measured: growth

Cc1ccc2oc(=O)cc(/C(=C3/C=CC=N3)c3ccc[nH]3)c2c1
inactive: SNB-19 CNS 16.2% | UACC-62 melanoma 11.8% | SK-MEL-28 melanoma 27.7% | EKVX NSCLC 16.5% | ACHN renal 10% | CCRF-CEM leukemia 10.4%
active: HCT-15 colon 5.43% | HT29 colon -36.6% | SNB-75 CNS 8.89% | U251 CNS -17.2% | PC-3 prostate 8.12% | SK-MEL-5 melanoma -59.2% | LOX IMVI melanoma 0.877% | SK-MEL-2 melanoma 2.71% | UO-31 renal 5.2% | TK-10 renal 1.86% | CAKI-1 renal 3.96% | A498 renal -9.36% | MOLT-4 leukemia -3.84%

COc1cc(/C=C/C(=O)c2cc(-c3ccc(F)cc3)ccc2O)cc(OC)c1OC
inactive: HCT-15 colon 84.2% | HT29 colon 87.1% | SNB-75 CNS 91.9% | SNB-19 CNS 86.8% | U251 CNS 79.9% | PC-3 prostate 54.6% | SK-MEL-5 melanoma 48.1% | UACC-62 melanoma 58.5% | LOX IMVI melanoma 48.9% | SK-MEL-28 melanoma 100% | SK-MEL-2 melanoma 75.4% | EKVX NSCLC 53% | SN12C renal 74.3% | TK-10 renal 108% | ACHN renal 76.8% | CAKI-1 renal 60.5% | MOLT-4 leukemia 26.3%
active: CCRF-CEM leukemia -3.16%

Clc1cc(Cl)c(OCCCCCCN2CCNCC2)c(Cl)c1
active: HCT-15 colon -32% | HT29 colon -34.1% | U251 CNS 8% | SK-MEL-5 melanoma -15.6% | UACC-62 melanoma -54.4% | LOX IMVI melanoma -66.2% | SK-MEL-28 melanoma -12.6% | MOLT-4 leukemia -9.72%
inactive: SNB-75 CNS 52.7% | SNB-19 CNS 49.8% | PC-3 prostate 46.1% | SK-MEL-2 melanoma 65.2% | EKVX NSCLC 63.3% | UO-31 renal 73.2% | TK-10 renal 65.9% | ACHN renal 47.2% | CAKI-1 renal 32.3% | A498 renal 48.1% | CCRF-CEM leukemia 10.7%

COc1ccc(C2=Cc3ccc(OC(C)=O)cc3OC2)cc1
inactive: HCT-15 colon 82.4% | HT29 colon 97.2% | SNB-75 CNS 107% | SNB-19 CNS 98.8% | U251 CNS 89.3% | PC-3 prostate 90.5% | SK-MEL-5 melanoma 90.6% | UACC-62 melanoma 85.4% | LOX IMVI melanoma 82.7% | SK-MEL-28 melanoma 112% | SK-MEL-2 melanoma 97.5% | EKVX NSCLC 66.2% | SN12C renal 87.2% | TK-10 renal 102% | ACHN renal 80.8% | CAKI-1 renal 88.2% | A498 renal 82.2% | CCRF-CEM leukemia 70.8% | MOLT-4 leukemia 44.5%

CC(=O)c1ccc(NCn2nc(-c3ccc(Cl)cc3)oc2=S)cc1
inactive: HCT-15 colon 99.3% | HT29 colon 98.3% | SNB-75 CNS 107% | SNB-19 CNS 95.8% | U251 CNS 96.1% | PC-3 prostate 89.9% | SK-MEL-5 melanoma 104% | UACC-62 melanoma 93.3% | LOX IMVI melanoma 90.3% | SK-MEL-28 melanoma 95.5% | SK-MEL-2 melanoma 99.3% | EKVX NSCLC 103% | UO-31 renal 95.8% | TK-10 renal 95.9% | ACHN renal 96.1% | CAKI-1 renal 97% | A498 renal 106% | CCRF-CEM leukemia 103% | MOLT-4 leukemia 81.8%

c1ccc(C2CCCCC2)c(OCCCCCN2CCNCC2)c1
inactive: SNB-75 CNS 48.3% | SNB-19 CNS 71.1% | U251 CNS 26.1% | PC-3 prostate 43.6% | SK-MEL-5 melanoma 16.5% | SK-MEL-2 melanoma 82% | EKVX NSCLC 67.4% | UO-31 renal 66.6% | TK-10 renal 83.2% | ACHN renal 53.3% | CAKI-1 renal 66.2% | A498 renal 52.4% | CCRF-CEM leukemia 27.1% | MOLT-4 leukemia 33.5%
active: HCT-15 colon -34.7% | HT29 colon 3.84% | UACC-62 melanoma -51.3% | LOX IMVI melanoma -35% | SK-MEL-28 melanoma -15.8%

CCCCn1c(=O)[nH]c2c(c1=O)C(c1ccc(Cl)cc1)c1c([nH]c(=O)n(CCCC)c1=O)N2
inactive: HCT-15 colon 95.6% | HT29 colon 97.2% | SNB-75 CNS 91.7% | SNB-19 CNS 99.5% | U251 CNS 94% | PC-3 prostate 93.4% | SK-MEL-5 melanoma 102% | UACC-62 melanoma 98.2% | LOX IMVI melanoma 94.9% | SK-MEL-28 melanoma 102% | SK-MEL-2 melanoma 108% | EKVX NSCLC 99.9% | UO-31 renal 94.9% | TK-10 renal 91.3% | ACHN renal 105% | CAKI-1 renal 95.6% | A498 renal 103% | CCRF-CEM leukemia 108% | MOLT-4 leukemia 104%

CNC(=S)Sc1ccc([N+](=O)[O-])cc1[N+](=O)[O-]
inactive: HCT-15 colon 36.8% | SNB-75 CNS 88.1% | SNB-19 CNS 94.3% | U251 CNS 72.5% | PC-3 prostate 84.4% | SK-MEL-5 melanoma 44.8% | UACC-62 melanoma 81.6% | LOX IMVI melanoma 19.3% | SK-MEL-28 melanoma 66.1% | SK-MEL-2 melanoma 90.7% | EKVX NSCLC 72.1% | UO-31 renal 60.2% | TK-10 renal 84.3% | ACHN renal 37.3% | CAKI-1 renal 27% | A498 renal 80.6% | CCRF-CEM leukemia 12.7% | MOLT-4 leukemia 43.7%
active: HT29 colon 4.84%

CNC(=O)c1cc(Oc2ccc(NC(=O)Nc3ccc(Cl)c(OC(C)C)c3)c(F)c2)ccn1
inactive: HCT-15 colon 41.4% | HT29 colon 41.6% | SNB-75 CNS 75.3% | SNB-19 CNS 66.3% | U251 CNS 58.8% | PC-3 prostate 32.4% | UACC-62 melanoma 34.2% | LOX IMVI melanoma 45.2% | SK-MEL-28 melanoma 70.7% | SK-MEL-2 melanoma 50.2% | EKVX NSCLC 34.8% | UO-31 renal 45.2% | TK-10 renal 66.7% | ACHN renal 41.9% | CAKI-1 renal 64.1% | A498 renal 48.7% | CCRF-CEM leukemia 46.8% | MOLT-4 leukemia 30.9%
active: SK-MEL-5 melanoma 4.12%

CCOC(=O)c1c(C(F)(F)F)n([O-])c2ccc(OC)cc2[n+]1=O
active: PC-3 prostate -3.79% | SK-MEL-5 melanoma -29.4% | EKVX NSCLC 9.51% | CCRF-CEM leukemia 5.58% | MOLT-4 leukemia 5.77%
inactive: HCT-15 colon 23.7% | HT29 colon 48.1% | SNB-75 CNS 11.8% | SNB-19 CNS 25.8% | U251 CNS 26.6% | UACC-62 melanoma 22.8% | LOX IMVI melanoma 31.2% | SK-MEL-28 melanoma 60.8% | SK-MEL-2 melanoma 46.4% | SN12C renal 22.6% | TK-10 renal 49.8% | ACHN renal 32.1% | A498 renal 50.8%

Cc1ccc2c3c(cccc13)-c1ccccc1C2=O
inactive: HCT-15 colon 85% | HT29 colon 83.3% | SNB-75 CNS 89.6% | SNB-19 CNS 96.5% | U251 CNS 87.8% | PC-3 prostate 91.3% | SK-MEL-5 melanoma 91.3% | UACC-62 melanoma 90.6% | LOX IMVI melanoma 97.8% | SK-MEL-28 melanoma 121% | SK-MEL-2 melanoma 97.2% | EKVX NSCLC 67.8% | UO-31 renal 75.2% | TK-10 renal 94% | ACHN renal 96.8% | CAKI-1 renal 89% | A498 renal 78.2% | CCRF-CEM leukemia 83.5% | MOLT-4 leukemia 87.4%
